{"source": "PubChem BioAssay (NCI)", "note": "The panel holds about 83,000 compounds, 20% with a hit somewhere; the sample as a whole holds those more often.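 Single-dose data. Exposure time 48 hours. Values below 10 considered active.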 Calls of active or inactive are those of the source."}
{"tested_on": "SK-MEL-28 melanoma", "assay": "NCI-60 one-dose screen, 48 h (100 = growth as untreated, 0 = no growth, -100 = all killed)", "settings": "10 µM unless noted"}
{"smiles": "COCCn1cc(-c2csc(-c3c[nH]c4ccccc34)n2)c2cccnc21", "growth": "64.4% (inactive)"}
{"smiles": "CCN(CC)c1ccc(-c2cc(-c3cc(OC)c(OC)c(OC)c3)nc(N3CCC(O)CC3)c2C#N)cc1", "growth": "-46.6% (active)"}
{"smiles": "CN1C(=O)/C(=C/c2ccc(C(=O)Nc3ncc(Cc4cccc(C(F)(F)F)c4)s3)cc2)SC1=S", "growth": "46.4% (inactive)"}
{"smiles": "Nc1ncnc2c1N=C(c1ccc(Cl)cc1)CC(c1cccc(Nc3ccnc4cc(Cl)ccc34)c1)N2", "note": "(centres undefined)", "growth": "86.8% (inactive)"}
{"smiles": "COCCn1cc(-c2nc(-c3cc4cccnc4n3C)cs2)c2ccccc21", "growth": "73.1% (inactive)"}
{"smiles": "COC(=O)[C@]1(C)CCC[C@]2(C)[C@H]3C[C@@H]4[C@H]5[C@@H]6CC/C(=N\\OCC/C(N)=N/O)[C@H]5[C@@]3(CC[C@H]21)CC4(C(C)C)O6", "growth": "88.9% (inactive)"}
{"smiles": "Cc1cccc(-c2nc(C(C)C)sc2-c2ccnc(NCCCNS(=O)(=O)c3ccc(Cl)cc3)c2)c1", "growth": "90.6% (inactive)"}
{"smiles": "O=C(/C=C/C12c3ccccc3C(c3ccccc31)C1C(=O)NC(=O)C12)c1ccc(Cl)cc1Cl", "note": "(centres undefined)", "growth": "4.9% (active)"}
{"smiles": "CC(C)(C)CC(C)(C)Nc1c(-c2c(O)c3ccccc3oc2=O)nc2sc3ccccc3n12", "growth": "58.2% (inactive)"}
{"smiles": "CN(C)CCC(CCN(C)C)(C(=O)O)c1ccccc1", "growth": "105% (inactive)"}
{"smiles": "Cn1c(=O)[nH]c(=O)c2nc3c(nc21)-c1ccccc1C3=O", "growth": "97.4% (inactive)"}
{"smiles": "C=C(c1ccc(C(=O)O)c(F)c1)c1cc2c(cc1C)C(C)(C)CCC2(C)C", "growth": "89.9% (inactive)"}
{"smiles": "C=C1C(=O)O[C@H]2[C@H]1CC/C(COC(=O)C(=O)c1c[nH]c3ccc(Cl)cc13)=C\\CC[C@@]1(C)O[C@@H]21", "growth": "-72.4% (active)"}
{"smiles": "N#Cc1c(-c2ccc(Br)cc2)nc2c(N=Nc3ccc(S(N)(=O)=O)cc3)c(N)nn2c1N", "growth": "63.2% (inactive)"}
{"smiles": "CCN(CC)CCN1C(=O)c2c(c3c4ccccc4[nH]c3c3ccc4ccccc4c23)C1=O", "growth": "0.268% (active)"}
{"smiles": "O=C(/C=C/c1ccccc1)N(C1CCCCC1)C1CCCCC1", "growth": "97.9% (inactive)"}
{"smiles": "CC1(C)CC[C@]2(CO)CC[C@]3(C)[C@](O)([C@H](O)C[C@@H]4[C@@]5(C)CCCNC(C)(C)[C@@H]5CC[C@]43C)[C@@H]2C1", "growth": "100% (inactive)"}
{"smiles": "Nc1nc(N(Cc2ccccc2)c2ccccc2)c2cn[nH]c2n1", "growth": "63.4% (inactive)"}
{"smiles": "CN1CC(c2ccc(Br)cc2)C(C(=O)c2ccc(Br)cc2)C12C(=O)Nc1ccccc12", "note": "(centres undefined)", "growth": "95.6% (inactive)"}
{"smiles": "Nc1nc(C(=O)N/N=C/c2ccc(F)cc2)nn1-c1ccc(S(N)(=O)=O)cc1", "growth": "107% (inactive)"}
{"smiles": "COc1ccc(-c2nc(SCC(=O)Nc3nc4ccc(C)cc4s3)[nH]c(=O)c2C#N)cc1OC", "growth": "108% (inactive)"}
{"smiles": "CNC(=O)NCC1OC(n2cnc3c(NC(=O)Nc4ccccc4)ncnc32)C2OC(=O)CC12", "note": "(centres undefined)", "growth": "107% (inactive)"}
{"smiles": "COc1ccc(NC(=O)c2ccc(Nc3ncnc4c3cnn4-c3cccc(F)c3)cc2)cc1", "growth": "113% (inactive)"}
{"smiles": "CC(C)NS(=O)(=O)/N=C1\\NC(=O)NC1=C(Cl)Cl", "growth": "108% (inactive)"}
{"smiles": "Cc1ccc2cnc(N)c(C#Cc3cc(C(=O)Nc4ccc(CN5CCN(C)CC5)c(C(F)(F)F)c4)cnc3C)c2c1", "growth": "-84.9% (active)"}
{"smiles": "Cc1nn(-c2ccc([N+](=O)[O-])cc2)c2ncnc(N/N=C/c3ccccc3O)c12", "growth": "22% (inactive)"}
{"smiles": "CC(C)(C)OC(=O)CN1CCc2c(sc3ncnc(N4CCN(c5ccc(F)cc5)CC4)c23)C1", "growth": "92.5% (inactive)"}
{"smiles": "COC(=O)[C@@]1(C)CC[C@]2(C)CC[C@]3(C)C4=CC=C5C(=CC(=O)C(O)=C5C)[C@]4(C)[C@@H](O)C[C@@]3(C)[C@@H]2C1", "growth": "-17.8% (active)"}
{"smiles": "Cc1cc(Cl)nc(N2CCN(CCNc3ccnc4cc(Cl)ccc34)CC2)n1", "growth": "47.7% (inactive)"}
{"smiles": "Cc1ccc(C)c2c1sc1nc(N3CCOCC3)c(C#N)c(=O)n12", "growth": "103% (inactive)"}
{"smiles": "COc1ccc2c(c1)CC[C@@H]1[C@@H]2CC[C@]2(C)c3c(cc(C#N)c4c3sc3ccccc34)C[C@@H]12", "growth": "110% (inactive)"}
{"smiles": "C=C1C(=O)O[C@H]2[C@H]1CC/C(COC(=O)NCc1ccc(Cn3c(=O)sn(-c4ccc(I)cc4)c3=O)cc1)=C\\CC[C@@]1(C)O[C@@H]21", "growth": "93.9% (inactive)"}
{"smiles": "O=C(O)CC(C(=O)O)/C(=C\\c1ccccc1)c1ccccc1", "note": "(centres undefined)", "growth": "103% (inactive)"}
{"smiles": "CCN(CC)CCOc1ccc(Nc2ncc3cc(-c4c(Cl)cccc4Cl)c(=O)n(CCOC)c3n2)cc1", "growth": "36.9% (inactive)"}
